Assay results reported in PubChem BioAssay (NCATS).
“And” between values parts separate entries of the source, which are not always exact repeats. Equal values may be shown once. Records with an inconclusive call do not appear. The source made the active and inactive calls. Unless noted, calls come from the whole dose curve; as a rule, active = well fitted curve in the direction sought with a large enough effect; inconclusive = small, poorly fitted or top-dose-only effect, or another doubt; inactive = no such curve, though single readings can be large; an effect the other way counts as inactive or inconclusive.

What was measured:
[1] = molecular target: Cellular tumor antigen p53 (Homo sapiens) (UniProt P04637); test: Primary qHTS for small molecule compounds that upregulate eGFP-tagged delta133p53alpha (in N-terminal) cells. (AID 2060322); conditions: NCI-H358 eGFP-delta133p53alpha fluorescence, 24 h; activation: hits give high values; note: nearly all actives have a fitted effect of over 75% in size; note: potency is the fitted concentration of half-maximal effect;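 for activation: series mostly up to about 56 µM; 0% = DMSO vehicle and 100% = reference activator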
Sequence of Cellular tumor antigen p53 (Homo sapiens) (P04637 whole entry, looked up): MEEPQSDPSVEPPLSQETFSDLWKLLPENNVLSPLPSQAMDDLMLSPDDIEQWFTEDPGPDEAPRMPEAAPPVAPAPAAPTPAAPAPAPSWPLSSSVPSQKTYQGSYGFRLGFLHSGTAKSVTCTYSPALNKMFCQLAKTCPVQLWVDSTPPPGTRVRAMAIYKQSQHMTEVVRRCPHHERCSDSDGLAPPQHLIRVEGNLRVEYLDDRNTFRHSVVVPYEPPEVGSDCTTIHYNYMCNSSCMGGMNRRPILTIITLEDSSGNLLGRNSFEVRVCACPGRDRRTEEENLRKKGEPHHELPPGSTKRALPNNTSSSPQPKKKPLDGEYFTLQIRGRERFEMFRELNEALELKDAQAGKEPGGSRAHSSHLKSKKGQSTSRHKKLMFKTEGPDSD
Summary of the method: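 NCI-H358 cells pre-induced 24 h with 10 ng/ml doxycycline to express N-terminal eGFP-delta133p53alpha, then dosed 24 h at 37C without doxycycline; fixed, Hoechst-stained, GFP intensity by laser scanning cytometry, normalized to DMSO (0%) and 57.5 uM 5-azacytidine (100%).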

[2] = molecular target: Aldehyde dehydrogenase, mitochondrial (Homo sapiens) (UniProt P05091); test: qHTS for Inhibitors of the Aldehyde Dehydrogenase Family (ALDH2) Confirmatory screens (AID 2061303; active = well fitted inhibition curve with a large enough effect; title and protocol of this record describe different tests; note: nearly all actives have a fitted effect of over 45% in size; note: potency is the fitted concentration of half-maximal effect)
[3] = qHTS for Inhibitors of the Aldehyde Dehydrogenase Family (ALDH1A2, ALDH1A3, ALDH2, ALDH3A1) (AID 2061307); note: nearly all actives have a fitted effect of over 50% in size; for Potency: test system not described further here; potency is the fitted concentration of half-maximal effect
[4] = molecular target: Retinaldehyde dehydrogenase 3 (Homo sapiens) (UniProt P47895); test: qHTS for Inhibitors of the Aldehyde Dehydrogenase Family (ALDH1A3) Confirmatory screens (AID 2061311); note: nearly all actives have a fitted effect of over 60% in size; note: potency is the fitted concentration of half-maximal effect
[5] = molecular target: Retinal dehydrogenase 2 (Homo sapiens) (UniProt O94788); test: qHTS for Inhibitors of the Aldehyde Dehydrogenase Family (ALDH1A2) Confirmation screens (AID 2061314); note: nearly all actives have a fitted effect of over 65% in size; note: potency is the fitted concentration of half-maximal effect
[6] = molecular target: Retinaldehyde dehydrogenase 3 (Homo sapiens) (UniProt P47895); test: qHTS for Inhibitors of the Aldehyde Dehydrogenase Family (ALDH1A3) Primary screen (AID 2061315); note: potency is the fitted concentration of half-maximal effect
[7] = molecular target: Aldehyde dehydrogenase 1A1 (Homo sapiens) (UniProt P00352); test: qHTS for Inhibitors of the Aldehyde Dehydrogenase Family (ALDH1A1) Confirmatory screens (AID 2061316); note: nearly all actives have a fitted effect of over 65% in size; note: potency is the fitted concentration of half-maximal effect
[8] = molecular target: Aldehyde dehydrogenase, mitochondrial (Homo sapiens) (UniProt P05091); test: qHTS for Inhibitors of the Aldehyde Dehydrogenase Family (ALDH2) Primary screen (AID 2061308);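 note: plate controls were vehicle for no effect and reference inhibitor for full effect; nearly all actives have a fitted effect of over 55% in size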
[9] = molecular target: Retinaldehyde dehydrogenase 3 (Homo sapiens) (UniProt P47895); test: qHTS for Inhibitors of the Aldehyde Dehydrogenase Family (ALDH1A3) Validation screen (AID 2061312); note: % is set by controls: 0 for no effect and ±100 for the full control effect; nearly all actives have a fitted effect of over 45% in size
[10] = BET inhibitor-based combinations targeting novel dependencies in MECOM-rearranged (r) AML: SET-2 cell line (AID 2202231); conditions: SET-2 AML cells viability, CellTiter-Glo luminescence, 48 h; viability: hits give low values, series mostly up to about 46 µM;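 note: plate controls were DMSO treated cells for no effect and wells without cells for full effect; nearly all actives have a fitted effect of over 35% in size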
Summary of the method: (§1)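 500 cells/well; 11-pt dose curve; 48 h, standard incubator; CellTiter-Glo luminescence after 15 min RT; DMSO/empty-well normalization; AUC plus Z-AUC (mean-centered within each line).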

[11] = BET inhibitor-based combinations targeting novel dependencies in MECOM-rearranged (r) AML: OCI-AML3 cell line (AID 2202232); conditions: Potency: OCI-AML3 viability;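 note: series mostly up to about 46 µM; plate controls were DMSO vehicle wells for no effect and wells without cells for full effect; nearly all actives have a fitted effect of over 35% in size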
Summary of the method: as §1

[12] = BET inhibitor-based combinations targeting novel dependencies in MECOM-rearranged (r) AML: HNT-34 cell line (AID 2202234);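 note: plate controls were vehicle wells for no effect and cell-free wells for full effect; nearly all actives have a fitted effect of over 35% in size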
Summary of the method: (§2)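 Cells were plated at 500 per well and exposed to each drug across an 11-point dose range for 48 hr at standard incubator conditions. Viability was read by CellTiter-Glo luminescence, and activity was expressed as AUC and per-cell-line Z-transformed AUC.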

[13] = BET inhibitor-based combinations targeting novel dependencies in MECOM-rearranged (r) AML: AML-191 cell line (AID 2202236;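 note: plate controls were vehicle wells for no effect and wells without cells for full effect; nearly all actives have a fitted effect of over 35% in size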)
Summary of the method: as §1

[14] = BET inhibitor-based combinations targeting novel dependencies in MECOM-rearranged (r) AML: AML-194 cell line (AID 2202237;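 note: plate controls were vehicle wells for no effect and wells without cells for full effect; nearly all actives have a fitted effect of over 40% in size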)
Summary of the method: as §1

[15] = BET inhibitor-based combinations targeting novel dependencies in MECOM-rearranged (r) AML: MV-4-11 cell line (AID 2202233);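 note: plate controls were DMSO for no effect and blank wells for full effect; nearly all actives have a fitted effect of over 45% in size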
Summary of the method: as §2

[16] = BET inhibitor-based combinations targeting novel dependencies in MECOM-rearranged (r) AML: UCSD-AML1 cell line (AID 2202235);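 note: series mostly up to about 46 µM; plate controls were DMSO vehicle wells for no effect and blank wells for full effect; nearly all actives have a fitted effect of over 40% in size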
Summary of the method: as §2

Cc1cc2ncc(C(=O)NCC(C)(C)NCC(=O)N3CCC[C@H]3C#N)cn2n1
inactive: activation [1] -6.33% | Potency [2] | Potency [3] | Potency [4] | Potency [5]

Cc1csc2c(N[C@@H](C)CN3CCN(S(=O)(=O)c4ccc(Cl)c(Cl)c4)CC3)ncnc12
inactive: activation [1] -2.86% | Potency [6]
active: Potency [2] 12.6 µM | Potency [3] 708 nM and 224 nM | Potency [7] 8.96 µM

Cc1ccccc1C#Cc1ccc(CCC(=O)O)cc1
active: Potency [4] 10.1 µM
inactive: activation [1] 4.3% | Potency [2] | Potency [8] | Potency [9] | Potency [5] | Potency [7]

CC(=O)Nc1sc2c(c1-c1nc3ccccc3s1)CNC2
active: Potency [1] 26.9 µM | Potency [2] 11.3 µM | Potency [3] 7.12 µM | Potency [7] 6.34 µM
inactive: Potency [6]

COc1ccc2c(c1O)OC[C@H]1c3ccc(O)cc3O[C@@H]21
inactive: activation [1] -14.5% | Potency [2] | Potency [8]
active: Potency [4] 22.5 µM

COc1cc(C(O)C2COC(c3ccc(OC4OC(CO)C(O)C(O)C4O)c(OC)c3)C2CO)ccc1O (configuration not stated)
inactive: activation [1] -10.7% | Potency [2] | Potency [3] | Potency [8] | Potency [7]

COC(=O)N1CCN(Cc2cccc(NC(=O)Nc3ccc(C)nc3)c2F)CC1
inactive: activation [1] 4.35% and -6.68% | Potency [2] | Potency [8] | Potency [4] | Potency [9] | Potency [5] | Potency [6] | Potency [7] | viability [10] 104% | Potency [11] | Potency [12] | Potency [13] | Potency [14]

O=C(CN1C2=NCCN2c2ccccc21)c1ccc(-c2ccccc2)cc1
inactive: activation [1] 7.16% | Potency [9] | Potency [5] | Potency [6]
active: Potency [2] 3.57 µM | Potency [3] 3.57 µM | Potency [4] 31.6 µM

CC(=O)NC(C)c1cnc(-c2cnc(Oc3ccc(OC(C)C)cc3)s2)s1 (configuration not stated)
inactive: activation [1] -20% | Potency [2] | Potency [8] | Potency [4] | Potency [9] | Potency [5] | Potency [6]

COc1ccc(-c2cc3onc(-c4ccncc4)c3c(=O)n2C)cc1
inactive: activation [1] -6.68% | Potency [2] | Potency [3] | Potency [6] | Potency [7]

CC[C@H](CO)Nc1nc(NCc2ccc(-c3ccccn3)cc2)c2ncn(C(C)C)c2n1
active: Potency [1] 0.536 µM
inactive: Potency [2] | Potency [3] | Potency [6] | Potency [7]

CC(C)(C)Nc1nc(Nc2ccc(C(N)=O)cc2)cc(N)c1C#N
active: Potency [2] 7.08 µM | Potency [4] 15.8 µM | Potency [5] 3.57 µM | Potency [7] 14.2 µM
inactive: activation [1] 11% | Potency [8] | Potency [9] | Potency [6]

N[C@@H](CCNCc1ccc(Cl)cc1)C(=O)N1CCCCC1
inactive: activation [1] 1.91% | Potency [2] | Potency [3] | Potency [9] | Potency [5] | Potency [6] | Potency [7]

Fc1ccc(N2CCN(CCC3OCCc4ccccc43)CC2)cc1 (configuration not stated)
inactive: activation [1] -6.21% | Potency [2] | Potency [3] | Potency [7]

CC1(NC(=O)c2ccc(C#Cc3cccc(F)c3)cn2)COC1
inactive: activation [1] -11.9% | Potency [2] | Potency [8] | Potency [4] | Potency [9] | Potency [5] | Potency [6] | Potency [7]

Cn1c(=O)c2[nH]c(-c3ccc(S(=O)(=O)O)cc3)nc2n(C)c1=O
inactive: activation [1] 1.02% | Potency [2] | Potency [3] | Potency [4] | Potency [9] | Potency [5] | Potency [7]

COc1ccc(CCO[C@@H]2CCCC[C@H]2N2CC[C@@H](O)C2)cc1OC
inactive: activation [1] -0.477% | Potency [2] | Potency [3] | Potency [4] | Potency [5] | Potency [6] | Potency [7]

O=C(O)c1cnn(-c2nc3cc(OC(F)(F)F)c(Cl)cc3[nH]2)c1
inactive: activation [1] -9.67% | Potency [2] | Potency [5] | Potency [7] | viability [10] 119% | Potency [11] | Potency [15] | Potency [16] | Potency [14]
active: Potency [3] 13.5 µM | Potency [4] 3.18 µM | Potency [6] 10 µM

COc1ccc(NC(=O)c2ccc(-c3ccc(C(=N)N)cc3C)cc2)cc1N1CCN(C)CC1
inactive: activation [1] 8.11% | Potency [2] | Potency [3] | Potency [8]
active: Potency [7] 12.7 µM

C[C@@H]1CN(Cc2ncccn2)C[C@H]1c1nc2c(cnn2C2CCOCC2)c(=O)[nH]1
inactive: activation [1] 0.955% | Potency [2] | Potency [3] | Potency [4] | Potency [9] | Potency [5] | Potency [6]

CN(C)C(=O)Nc1cc(-c2ccccc2)ccc1N(C)C
active: Potency [6] 28.2 µM
inactive: activation [1] -13.7% | Potency [2] | Potency [3]

COc1cc(/C=C/C(=O)OCC2OC(OC3(CO)OC(CO)C(O)C3O)C(O)C(O)C2O)ccc1O (configuration not stated)
inactive: activation [1] 10.7% | Potency [2] | Potency [3] | Potency [8] | Potency [7]
